rCAG binder = binders of r(CAG) RNA repeats, primary screen, biochemical, fluorescence; inhibition, % at 3 µM; r(CAG) RNA repeat, TO-PRO-1 dye displacement fluorescence; 370,000 tested, 1.3% active;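 active = inhibition above the plate cutoff, the mean of all test compounds on that plate plus 3 SD, cut at about 35% in these data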;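 note: 0% = DMSO alone and 100% = 100 µM mitoxantrone as full dye displacement; higher means more dye released from RNA so lower well fluorescence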
A3G deaminase = APOBEC3G DNA deaminase inhibitors, primary screen, biochemical, fluorescence, single-stranded DNA substrate, uHTS. recombinant A3G, ssDNA deamination FAM/TAMRA fluorescence. inhibition, % at 20 µM. 330,000 tested, 0.28% active. DNA dC->dU-editing enzyme APOBEC-3G (Homo sapiens), Q9HC16;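 active = inhibition of at least 40% at 20 µM, with no more than 30% in the related APOBEC3A deaminase screen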;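 note: plate controls were DMSO wells with A3G for no effect and wells lacking A3G enzyme for full effect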
A3A deaminase = APOBEC3A ssDNA deaminase inhibitors, primary screen, selectivity assay for APOBEC3G inhibitor project, biochemical, FAM/TAMRA oligo cleavage fluorescence. inhibition, % at 20 µM. recombinant A3A, FAM/TAMRA ssDNA deamination fluorescence. DNA dC->dU-editing enzyme APOBEC-3A (Homo sapiens), P31941. 330,000 tested, 0.41% active;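 active = at least 40% inhibition at 20 µM here, with at most 30% in a related deaminase screen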;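 note: plate controls were A3A with DMSO for no effect and wells lacking A3A enzyme for full effect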
PHOSPHO1 inh = PubChem AID 1565; recombinant PHOSPHO1, absorbance phosphatase assay; inhibition, % at 13.3 µM; 290,000 tested, 1.1% active; in the data active = inhibition above about 60%
Target sequence (Q8TCT1 whole entry, looked up): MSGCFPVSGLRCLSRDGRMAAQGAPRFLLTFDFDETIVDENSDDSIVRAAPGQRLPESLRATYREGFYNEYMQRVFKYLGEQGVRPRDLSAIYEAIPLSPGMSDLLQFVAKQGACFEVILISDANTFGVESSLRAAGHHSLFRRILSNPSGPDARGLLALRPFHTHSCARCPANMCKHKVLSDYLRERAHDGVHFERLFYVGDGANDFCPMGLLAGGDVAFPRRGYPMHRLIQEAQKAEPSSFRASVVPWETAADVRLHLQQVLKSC
aDG glyco up = activators of alpha-DG glycosylation, primary screen, uHTS, Pro5-aDG cells, AlphaScreen | alpha-DG glycosylation AlphaScreen (IIH6); 0% Pro5, 100% B10-LARGE cell signal | activation, % at 10 µM | 360,000 tested, 0.22% active;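 active = activation of at least 8% versus controls, or a plate z-score of at least 8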;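 note: Pro5 are CHO cells carrying HIG-tagged alpha-DG that lacks glycosylation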
ALR H2O2 inh = inhibitors of human ALR sulfhydryl oxidase, primary screen, biochemical, H2O2 detection, HRP-luminol luminescence, single point; FAD-linked sulfhydryl oxidase ALR (Homo sapiens), P55789; purified ALR, DTT oxidation; 290,000 tested, 3.8% active; inhibition, % (no concentration beside the values);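 active = mean replicate inhibition above about 79%, with every replicate also reaching it, limit read from the data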
Target sequence (P55789 whole entry, looked up): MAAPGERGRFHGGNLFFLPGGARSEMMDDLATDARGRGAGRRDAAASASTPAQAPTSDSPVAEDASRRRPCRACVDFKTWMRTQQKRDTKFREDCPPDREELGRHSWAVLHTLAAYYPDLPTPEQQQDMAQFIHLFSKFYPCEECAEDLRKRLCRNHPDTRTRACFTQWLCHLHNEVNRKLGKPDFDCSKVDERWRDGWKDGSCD
aDG conf = alpha-DG glycosylation enhancers, retest, confirmation, single concentration, Pro5-aDG cells | shares compounds with aDG glyco up | IIH6 AlphaLISA; scaled to LARGE-overexpressing B10 cells as 100% | activation, % at 10 µM (by protocol) | 600 tested, 17% active;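 active = activation of at least 7% in one or more replicates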;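 note: cells exposed to compound for two days before detection; 0% = DMSO-treated Pro5 cells and 100% = DMSO-treated B10-LARGE cells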
* = called active by the depositor; . = no result given. In the library only some 5.4% were active in any assay of this set; here they are far more common.

SMILES	rCAG binder	A3G deaminase	A3A deaminase	PHOSPHO1 inh	aDG glyco up	ALR H2O2 inh	aDG conf
COC(=O)c1ccc(CNC(=O)Cn2cnc3c(NCc4ccccc4)ncnc32)cc1	-1	6	4	.	8.3*	.	1
C=C(C)CSc1nnc([C@@H]2CCCN2C(=O)OC(C)(C)C)o1	-8	-3	-2	9	0	.	.
N/C(Cn1cncn1)=N\NC(=O)c1ccc(Cl)cc1Cl	-1	-9	-3	47	0	-7	.
Cc1cc(-c2csc(NC(=O)c3ccc(S(=O)(=O)N(C)C)cc3)n2)c(C)n1-c1ccccc1	24	-10	0	-4	9.4*	-2	-1
COc1ccc(NC(=O)C2Cc3ccccc3O/C2=N\O)cc1 (configuration not stated)	3	.	.	29	5.9*	0	-1
Cc1cc(C)c(S(=O)(=O)N2C[C@H]3CON(C)[C@H]3C[C@H]2c2ccc(-n3ccnc3)cc2)c(C)c1	2	.	.	.	.	.	.
COc1ccc2nc(C)cc(SCC(=O)NNC(=O)COc3ccccc3)c2c1	3	-4	0	-1	0	0	.
CN1CCc2c(sc(NC(=O)c3ccc(C(=O)c4ccccc4)cc3)c2C(N)=O)C1	-2	-3	-1	43	12*	13	2
CC(=O)OC12CCCN(C1)/C(=C/c1ccc(Cl)cc1)C2 (configuration not stated)	1	.	.	.	.	.	.
CC(C)COc1cccc(C(=O)NNC(=O)C2COc3ccccc3O2)c1 (configuration not stated)	-2	0	1	-14	6.2*	1	0
Cc1ccc2c(c1)NC(=O)C(CC(=O)NCCCN1CCN(c3cc(Cl)ccc3C)CC1)O2 (configuration not stated)	5	-2	-5	2	14*	-14	0
Cc1ccc(C)c(N2CCN(C(=O)CCCN3C(=S)NC(C)(C)CC3C)CC2)c1 (configuration not stated)	-7	-4	1	-12	7.9*	18	4
CCN1CCN(c2ccc(NC(=O)COc3ccc(Cl)cc3C)cc2)CC1	-2	-4	-4	.	5.2*	.	2
O=C(NCc1ccccc1)[C@@H]1CCCN1C(=O)[C@H]1CCCN1C(=O)c1cccs1	1	.	.	.	.	.	.
CCCc1cc(=O)[nH]c(SCC(=O)NC(=O)c2ccccc2)n1	.	-2	1	-2	0	-2	.
CC(C)=N/N=c1\scc(C)n1Cc1ccco1	-1	-5	-3	-18	0	49	.
COc1ccc(C(C(=O)Nc2ccc(F)cc2)N2CCN(CC(=O)N3CCCC3)CC2)cc1 (configuration not stated)	0	.	.	.	8.6*	.	0
CCOc1ccc(CCN2C(=S)N([C@@H](CC(C)C)CN3CCC[C@@H]3CN3C(=S)NC[C@@H]3Cc3ccccc3)C[C@@H]2Cc2ccc(O)cc2)cc1	15	.	.	.	0	.	.
C=CCSc1ncnc2c1oc1nc3c(cc12)COC(C)(C)C3	-5	1	2	-6	0	-6	.
Cc1cc(C(=O)N2CCC2(C)C(=O)Nc2cccc3c2CCCC3)nn1C (configuration not stated)	3	.	.	.	0	.	.
CC(=O)Nc1cccc(C(=O)/C=C/c2ccc(/C=C/C(=O)c3cccc(NC(C)=O)c3)cc2)c1	6	-4	1	6	.	-3	.
Cc1ccc2nc(-c3ccc(F)cc3)c(CC3CCCCC3)n2c1	7	.	.	.	8.8*	.	0
O=C(NCc1n[nH]c(=S)n1-c1ccc(Cl)c(Cl)c1)c1ccc(S(=O)(=O)N2CCOCC2)cc1	12	-3	0	-31	0	.	.
O=C(N[C@H](C(=O)N1CCC[C@H]1C(=O)NCCc1ccccc1Cl)C1CCCCC1)c1ccccc1	-1	.	.	.	.	.	.
O=C1NN(c2ccccc2)C(=O)/C1=C/c1ccc(-c2ccc(Cl)c(C(=O)O)c2)o1	11	.	.	-7	0	.	.
SMILES	rCAG binder	A3G deaminase	A3A deaminase	PHOSPHO1 inh	aDG glyco up	ALR H2O2 inh	aDG conf
CCn1cc(C(=O)NCC(OC)OC)c(=O)c2cc(S(=O)(=O)N3CCOCC3)ccc21	-3	0	2	48	7.6*	-18	0
COc1ccc(NC(=O)C2CC(=O)N=C(N)S2)cc1 (configuration not stated)	2	-7	-2	33	12*	-11	-1
CCOC(=O)c1sc2nc(CSc3ccccc3)nc(NCCN(C)C)c2c1C	4	-5	-2	-4	8.4*	-8	2
CCc1nnc(SCC(=O)Nc2ccc(N3CCOCC3)cc2)o1	5	-5	-5	28	0	11	.
Cc1cccc(C)c1NC(=O)CSc1nc2[nH]c(=O)cc(O)c2s1	11	3	-2	.	18*	0	0
COc1nc(Cl)cn(-c2ccc(C)cc2)c1=O	1	0	3	-5	0	-5	.
O=S1(=O)C=CCN1Cc1cn(Cc2cccc(Cl)c2)nn1	0	.	.	.	.	.	.
CC(C)(C)c1csc(SCC(=O)Nc2ccc(Cl)cn2)n1	-2	-3	-1	-2	0	-5	.
COc1ccc(N2CCN(Cc3nc(N)nc(Nc4ccccc4OC)n3)CC2)cc1	-8	-5	-5	21	12*	45	1
COc1cccc(C(=O)Cn2c(=N)n(C)c3ccccc32)c1	5	-7	-3	13	7.5*	-5	5.1*
CC(C)Cc1cc(CN2CCC(CO)(Cc3cccc(C(F)(F)F)c3)CC2)[nH]n1	-7	0	-4	-13	10*	1	4
C[C@@H]1CCN(C2CC2)S(=O)(=O)c2ccc(N3CCC[C@@H]3C)cc2O1	1	.	.	.	.	.	.
CN(CC(=O)Nc1cccc(Cl)c1)S(=O)(=O)c1ccc2[nH]c(=O)oc2c1	17	-4	0	12	5.7*	-7	-1
O=C(O)CSc1nnc(-c2ccccc2O)n1Cc1ccccc1	1	-8	-6	55	83*	.	0
CCOC(=O)CC[C@@]1(C(=O)OCC)C[C@@H](CC(=O)NCc2cccs2)C(=O)N2CCCC=C21	1	.	.	.	.	.	.
C[C@H](c1ccccc1)N1C[C@@H](COCc2ccccc2)Oc2cc(N3CCC[C@H]3CO)ccc2S1(=O)=O	10	.	.	.	0	.	.

From PubChem
